Source: PubChem BioAssay
In the library only some 19% were active in any assay of this set; here they are far more common.
IL1B secr inh – inhibitors of inflammasome signaling (IL-1 beta secretion); THP-1 LPS/ATP IL-1B secretion, AlphaLISA, 16 h; stronger effect = lower value; activity change, % at 57.5 µM; 360,000 tested, 4.7% active; AID 743279; in the data active = activity change below about -50%; inconclusive = mostly about -30% to -49%
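Secreted IL-1B measured by AlphaLISA bead assay after 16 h compound exposure of THP-1 cells; compounds (final up to 57.5 uM) added 1 h before LPS (250 ng/mL) and ATP (1.25 mM) stimulation; lower signal means less secretion.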
DT40 TDP1 CPT – DT40-hTDP1 cell growth loss with CPT; chicken DT40 Tdp1-/-;hTDP1 cells + 20 nM CPT, ATP luminescence, 48 h; Potency, µM (top dose mostly 46.2 µM), for inactives: top-dose activity change, negative = growth inhibition, usual class: inhibitors; 420,000 tested, 12% active; note: potency is the fitted concentration of half-maximal effect; nearly all actives have a fitted effect of over 55% in size
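Chicken DT40 Tdp1-/- cells complemented with human TDP1, 400 cells/well, exposed to compounds plus 20 nM camptothecin for at least 48 h at 37 C; viability read as ATP content by CellTiter-Glo luminescence.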
ELG1 repair inh – blocks ELG1-dependent DNA repair in HEK293T cells. HEK293T ELG1-luciferase reporter, luminescence, 16 h; DNA damage induced by 5-fluorouridine. Potency, µM (top dose mostly 46.1 µM), for inactives: at the top dose activity change, negative = inhibition, usual class: inhibitors. 330,000 tested, 2.3% active. AID 504467; note: potency is the fitted concentration of half-maximal effect; nearly all actives have a fitted effect of over 55% in size
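HEK293T cells expressing luciferase-tagged ELG1 (2,000/well) received 5-Fluorouridine plus compound or DMSO for 16 hr at 37 °C. Luciferase was read by ONE-Glo luminescence after 30 min at room temperature.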
TDP1 cell noCPT – qHTS for Inhibitors of human tyrosyl-DNA phosphodiesterase 1 (TDP1): qHTS in cells in absence of CPT; DT40 Tdp1-/- hTDP1 cells, no CPT, ATP luminescence, 48 h; Potency, µM (series often up to 46.2 µM), inactives show top-dose activity change, negative = growth inhibition, actives largely listed as inhibitors; 420,000 tested, 15% active; note: potency is the fitted concentration of half-maximal effect; nearly all actives have a fitted effect of over 55% in size
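A cellular qHTS used chicken DT40 cells lacking endogenous Tdp1 but carrying stably transfected human TDP1. Compounds were applied without camptothecin, and cell growth kinetics were judged by ATP-dependent luminescence after ≥48 hr.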
HT1080-NT tox – kills 2HG-producing HT-1080-NT fibrosarcoma cells; Potency, µM (series often up to 46.1 µM), without a hit: at the highest dose activity, negative = less viability, hits mostly cytotoxic; 360,000 tested, 1.6% active; HT-1080-NT fibrosarcoma viability, CellTiter-Glo ATP luminescence, 48 h;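 note: NT is the 2HG producing partner of a matched IDH1 knockdown line; potency is the fitted concentration of half-maximal effect; 0% = DMSO-treated cells and -100% = media-only wells without cells; nearly all actives have a fitted effect of over 55% in size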
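Fibrosarcoma NT cells, 750 per well in 5% FBS RPMI, were exposed to compound for 48 hours. Viability: CellTiter-Glo luminescence.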
HT1080 IDH1KD tx – HT-1080 IDH1 knockdown cell toxicity (counter line); Potency, µM (top dose mostly 46.1 µM), for inactives: at the top dose activity, negative = toxicity, usual class: cytotoxic; HT-1080 IDH1 knockdown viability, ATP luminescence, 48 h; AID 686971; 360,000 tested, 2% active;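 note: potency is the fitted concentration of half-maximal effect; 0% = DMSO wells and -100% = cell-free medium wells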
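IDH1KD HT-1080 cells, 750/well, RPMI + 5% FBS; compound pinned after 2 h settling; 48 h, 37 °C; CellTiter-Glo luminescence; % activity normalised to DMSO and no-cell wells; curves fitted, classed by r2 and efficacy.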
The depositor's hits bear a star; ? = inconclusive; . = not tested or not shown; ! = not confirmed by another sample; [ ] = another dose, or the depositor's remark. Unless noted, calls come from the whole dose curve; as a rule, active = well fitted curve in the direction sought with a large enough effect; inconclusive = small, poorly fitted or top-dose-only effect, or another doubt; inactive = no such curve, though single readings can be large; an effect the other way counts as inactive or inconclusive. Unless noted, % is set by controls: 0 for no effect and ±100 for the full control effect.

SMILES	IL1B secr inh	DT40 TDP1 CPT	ELG1 repair inh	TDP1 cell noCPT	HT1080-NT tox	HT1080 IDH1KD tx
COCCNC(=O)CN1C(=O)COc2ccc(S(=O)(=O)N3CCCC3)cc21	.	-6%	.	0%	.	.
COC(=O)COc1c(Cl)cc(Cl)c2ccc(C)nc12	-2	-5%	?	0%	3%	16%
CC1(C(=O)NS(=O)(=O)C2CC2)CCCN(C(=O)c2cccc(Cl)c2)C1 (stereo not given)	-2	7.3µM*	.	1.5µM*	4%	27%
CSc1ccc(Cl)c(C(=O)OCC(=O)NCc2ccco2)c1	17	-13%	0%	-22%	2%	-2%
COc1cccc(/C=N/NC(=O)CSc2ccccc2C)c1O	46	1.2µM*	-19%	1.3µM*	?	26µM*
COc1ccc(CNC(=O)C2(C)Cc3c(-c4ccccc4)ccnc3O2)cc1OC (stereo not given)	23	?	.	?	-20%	-28%
CCCCS(=O)(=O)c1sc2nc3c(cc2c1N)CCCC3	-15	12µM*	?	23µM*	-21%	-16%
Cc1cccc(C)c1OCC(N)C(C)C (stereo not given)	-57*	4%	-1%	13%	5%	0%
N#Cc1cccc(NC(=O)Cn2nc(Cc3ccncc3)c3ccccc3c2=O)c1	.	-10%	.	1%	.	.
O=C(O)c1ccc(N/N=C/C=C/c2ccc([N+](=O)[O-])o2)cc1	-15	8.2µM*	-1%	23µM*	-2%	-8%
Cc1nn(Cc2ccc(F)cc2)c(C)c1NC(=O)c1noc2c1CCCCC2	-9	?	18µM*	?	-17%	-1%
CN(Cc1ccccc1)C(=O)CSc1nc2ccsc2c(=O)n1-c1ccc(F)cc1	.	?	.	21µM*	.	.
COc1cccc2c1C(=O)c1c(O)c3c(c(O)c1C2=O)C[C@@](O)(C(=O)CO)C[C@@H]3O[C@H]1C[C@H](N)[C@H](O)[C@H](C)O1	-107*	0.21µM*!	?	0.021µM*!	9.2µM*	0.33µM*
CN1CCN(c2ncc3nc(-c4ccccc4)c(=O)n(C)c3n2)CC1	.	?	.	-16%	.	.
CN1CCCC2(CCN(C(=O)c3cccn3C)CC2)C1	.	16%	.	-11%	.	.
COc1cc(SC)ccc1C(=O)NCCNC(=O)c1nonc1N	-11	-19%	16%	-29%	-7%	-6%
O=C(Nc1ccc(F)cc1)c1cccc(N2C(=O)C3C4C=CC(C4)C3C2=O)c1 (stereo not given)	3	-8%	-9%	?	1%	-1%
Cc1nn(CC(=O)NCCN2CCOCC2)c(=O)c2cc3sccc3n12	-5	11%	?	-4%	6%	0%
COC(=O)c1ccc(NC(=O)c2cc3cc(C)ccc3n2C)cc1	.	-26%	.	?	.	.
CS(=O)CC(O)(c1ccc(F)cc1)C1CC1 (stereo not given)	12	-7%	.	-21%	1%	2%
CCCSC1=NC2(CCN(C(=O)NC3CCCCC3)CC2)N=C1c1ccc(C)cc1	.	7%	.	8%	.	.
O=C([C@@H]1Cc2ccccc2CN1)N1CCN(Cc2ccccc2)CC1	-2	-8%	5%	0%	-1%	-2%
O=C(NCC(c1ccco1)N1CCCCC1)c1cc2c(s1)CCCC2 (stereo not given)	16	18µM*	-7%	16µM*	2%	19%
O=C(Nc1ccc(F)cc1)[C@H](Cc1ccccc1)N1Cc2ccccc2C1=O	.	-26%	.	?	.	.
CCCOc1ccc(-c2cc3onc(-c4ccccc4)c3c(=O)n2C)cc1	36	26µM*	?	18µM*	14%	17%
SMILES	IL1B secr inh	DT40 TDP1 CPT	ELG1 repair inh	TDP1 cell noCPT	HT1080-NT tox	HT1080 IDH1KD tx
CC(C)(C)c1ccccc1OCCCCN1CCCC1	0	?	-24%	?	6%	11%
Cc1cc(C)nc(N(C#N)CN2C(=O)c3ccccc3S2(=O)=O)n1	-14	?	0%	15µM*	-1%	1%
Cc1ccc2nc(N(CCN3CCOCC3)C(=O)CCS(=O)(=O)c3ccccc3)sc2c1	?	12µM*	?	12µM*	-1%	-1%
Oc1c(N=NC(=S)Nc2ccccc2F)c2ccccc2n1Cc1ccccc1F	0	16µM*	?	7.3µM*	4%	-13%
Cn1c(Nc2ccc(Cl)cc2F)nc2cc(-c3ccccc3)sc2c1=O	102	?	.	?	18%	1%
CCCCCc1c(-c2ccccc2OC)ncn1CCc1ccccc1OC	-95*	5.2µM*	.	5.2µM*	16µM*	16µM*
CCCCn1c(=N)n(CCOc2ccccc2OC)c2ccccc21	.	2.9µM*	.	4.1µM*	.	.
COc1ccc(Cc2nc3ccc(C(=O)NC4CCOC4)cc3o2)cc1OC (stereo not given)	2	12µM*	.	?	-1%	-9%
COc1ccc2c(c1)c(C(C)=O)c(C)n2-c1ccccc1	8	-23%	?	-20%	-2%	-7%
CN1CCN(C(=O)c2cccc(COc3cc(Cl)ccc3Cl)c2)CC1	-14	?	?	22µM*	?	-7%
O=C(CC12CC3CC(CC(C3)C1)C2)NC(=S)NCc1ccccc1	-10	?	5%	18µM*	11%	14%
CCCCC(=O)NC(c1ccccc1)c1ccc2cccnc2c1O (stereo not given)	137	0.58µM*	?	0.73µM*	?	?
COc1cccc(NC(=O)C2CCC(CNS(=O)(=O)c3cccs3)CC2)c1 (stereo not given)	-18	-10%	-13%	?	?	-8%
COc1ccc(OC)c(NC(=O)CCc2nnc3ccc(N4CCC(C)CC4)nn23)c1	-50*	-30%	?	?	0%	0%
O=C(C1CCCN(S(=O)(=O)c2ccccc2)C1)N1CCCc2ccccc21 (stereo not given)	23	?	23µM*	18µM*	2%	-18%
CC1=NN(C(=O)Cn2nc([N+](=O)[O-])cc2C)C(O)(C(F)(F)F)C1 (stereo not given)	57	-6%	-2%	-18%	12%	13%
Cc1cc(NC(=O)n2ncc3c(C)cccc32)ccc1Br	.	?	.	-29%	.	.
CC(=O)c1cccc(OCC(=O)c2cc(C)n(-c3cc(C)on3)c2C)c1	-17	18µM*	?	18µM*	-16%	-30%
CC(Oc1cccc(Cl)c1)C(=O)Nc1ccc(N2CCOCC2)cc1N1CCOCC1 (stereo not given)	-24	?	?	13µM*	-26%	-2%
CCCCCCCC(=O)NNC(=O)Cc1ccccc1	4	-19%	6%	-2%	3%	-9%
